This note sets out measurements from the supplement of paper PMC7156485.

± gives the standard deviation of the averaged measurements.

Holding throughout (details): concentration: 10 µM; 24 h
The subject of assay [1] is HCC1569. Nature of the assay: cell number relative to DMSO (% of DMSO); higher = more cells (less growth inhibition / toxicity). The essentials: (§1)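 Cell number or H1.0 nuclear intensity appears as percent of the plate control, based on the median of replicates. Measurements came from HCC1569 and TDF cells exposed in triplicate to compounds at 10 µM for 24 h at 37 °C, then imaged in six fields per well at ×10. Positional effects were smoothed out of HCC1569 values.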

Assay [2] concerns TDF. The assay is described as above. In a few lines:
as §1

Assay [3] concerns TDF. Nature of the assay: H1.0 immunofluorescence intensity relative to DMSO (% of DMSO); higher = stronger H1.0 induction, active = 120 or more. In a few lines: as §1
Assay [4] concerns HCC1569. Nature of the assay: H1.0 immunofluorescence intensity relative to DMSO (% of DMSO); higher = stronger H1.0 induction, active = 140 or more. In a few lines: as §1
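Wherever H1.0 immunofluorescence intensity relative to DMSO is given: TDF is a line of transformed human dermal fibroblasts of mesenchymal origin.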
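Wherever cell number relative to DMSO is given: TDF denotes transformed human dermal fibroblasts of mesenchymal origin.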

Regarding `Br.CC1NCCc2cc(O)c(O)cc21` (stereo unspecified), the cell number in the assay on HCC1569 [1] stood at 100; in the assay with TDF [2], 93.9. Further, the results for the H1.0 immunofluorescence intensity with TDF [3] and with HCC1569 [4] were 105 (inactive) and 94.9 (inactive), respectively.
Turning to `CN1C2CC(OC(=O)C(CO)c3ccccc3)CC1C1OC12` (stereo unspecified) [Scopolamine], the cell number in the assay with HCC1569 [1] is 102; in the assay on TDF [2], 105. Also, the H1.0 immunofluorescence intensity with TDF [3] was 94.4 (inactive); with HCC1569 [4] it was 96.7 (inactive).
The matching figures for `CCCCCN(C)CCC(O)(P(=O)([O-])O)P(=O)(O)O.[Na+]`: 99.5, 105, 89.4 (inactive) and 102 (inactive).
The matching figures for `CC(C)(C)C1(O)CC2OC(=O)CC23C(=O)OC2OC(=O)C(O)C231` (stereo unspecified) [Bilobalide]: 99.9, 109, 96.7 (inactive) and 97.2 (inactive).
As to `CN(c1nc2ccccc2s1)C1CCN(CC(O)COc2ccc(F)c(F)c2)CC1.Cl.Cl` (stereo unspecified), the figures for the cell number with HCC1569 [1] and in the assay on TDF [2] were 84.8 and 88.9, respectively. Besides, the H1.0 immunofluorescence intensity in the assay on TDF [3] was 99 (inactive); in the assay on HCC1569 [4] it was 141 (active).
Regarding `NC(Cc1cc(O)c(O)cc1O)C(=O)O` (racemic) [6-Hydroxy-DL-DOPA], the values for the cell number in the assay on HCC1569 [1] and in the assay with TDF [2] were 98.2 and 96.2, respectively. Also, the H1.0 immunofluorescence intensity was 97 (inactive) in the assay with TDF [3] and 93.8 (inactive) with HCC1569 [4].
On to `COc1cc(=O)oc(C=CC=CC=CC(C)=CC2(C)OC(C)C(C)(O)C2O)c1C` (stereo unspecified) [Citreoviridin], for which the cell number with HCC1569 [1] worked out at 36.3; in the assay on TDF [2], 38.6. Besides, the H1.0 immunofluorescence intensity with TDF [3] was 123 (active); in the assay with HCC1569 [4], 77.4 (inactive).
As to `NC(CCCCCP(=O)(O)O)C(=O)O` (stereo not drawn) [D(-)-2-Amino-7-phosphonoheptanoic acid], the values for the cell number with HCC1569 [1] and in the assay on TDF [2] were 99.9 and 95.2, respectively. Besides, the H1.0 immunofluorescence intensity in the assay with TDF [3] was 97.7 (inactive); in the assay on HCC1569 [4], 99.2 (inactive).
For `CCCCCC=CCC=CCC=CCC=CCCCC(=O)NC(C)CO` [(R)-Methandamide], the cell number in the assay with HCC1569 [1] stood at 107; in the assay with TDF [2], 98.1. Also, the H1.0 immunofluorescence intensity with TDF [3] and with HCC1569 [4] was 100 (inactive) each time.
As for `O=C1C=C2C(=CCOC2O)O1` (stereo unspecified) [Patulin], the cell number in the assay with HCC1569 [1] is 22.4; with TDF [2] it was 8.4. Moreover, the H1.0 immunofluorescence intensity is 224 (active) in the assay on TDF [3] and 132 (inactive) with HCC1569 [4].
The matching figures for `CS(=O)(=O)O.O.Oc1ccc2c3c1OC1c4oc5ccccc5c4CC4(O)C(C2)N(CC2CC2)CCC314` (stereo unspecified) [Naltriben methanesulfonate hydrate]: 98.9, 101, 92.8 (inactive) and 119 (inactive).
The matching figures for `Cc1[nH]c2ccc(O)cc2c1CCN.O=C(O)C=CC(=O)O` [2-Methyl-5-hydroxytryptamine maleate]: 106, 98.7, 98.3 (inactive) and 85.2 (inactive).
Consider `NC(=O)CI` [Iodoacetamide], for which the cell number amounted to 47.9 in the assay on HCC1569 [1] and 33.8 in the assay on TDF [2]. Also, the H1.0 immunofluorescence intensity in the assay with TDF [3] was 134 (active); in the assay with HCC1569 [4], 170 (active).
The matching figures for `CCCCCC1OC1CC=CCCCCCCCC(=O)O` (stereo unspecified) [Leukotoxin B (12,13-EODE)]: 105, 106, 96.8 (inactive) and 100 (inactive).
The matching figures for `COC1C=C2CCN(C)C2C2c3cc4c(cc3C(=O)OC12)OCO4.O=[N+]([O-])O` (stereo unspecified) [Ungerine nitrate]: 100, 107, 96.5 (inactive) and 88.8 (inactive).
The matching figures for `CN(C)C(=O)C(CCN1CCC(O)(c2ccc(Cl)cc2)CC1)(c1ccccc1)c1ccccc1.Cl` [Loperamide.HCl]: 102, 98.6, 97.6 (inactive) and 105 (inactive).
Take `Cl.N[C@@H](CCl)C(=O)O` [beta-Chloro-L-alanine hydrochloride]: the figures for the cell number with HCC1569 [1] and in the assay with TDF [2] were 101 and 97.8, respectively. Moreover, the H1.0 immunofluorescence intensity is 92.7 (inactive) in the assay on TDF [3] and 91.9 (inactive) in the assay on HCC1569 [4].
The matching figures for `Cc1c2ccncc2c(C)c2c1[nH]c1ccccc12` [Ellipticine]: 69.4 ± 8.6, 39.3 ± 6.6, 104 (inactive) and 194 (active).
The matching figures for `COc1ccc2c(c1)N1C(C=C(C)C)OOC(C)(C)CC3C1C2C(O)C1(O)C(=O)N2CCCC2C(=O)N31` (stereo unspecified) [Verruculogen]: 102, 106, 96.9 (inactive) and 98.1 (inactive).
Consider `CC1OC(C[N+](C)(C)C)CC1O.[Cl-]` (racemic), for which the cell number is 102 in the assay on HCC1569 [1] and 101 in the assay with TDF [2]. Also, the values for the H1.0 immunofluorescence intensity in the assay on TDF [3] and in the assay with HCC1569 [4] were 96.4 (inactive) and 92 (inactive), respectively.
The matching figures for `Cl.Cl.Cn1cnc(CCN)c1` [1-Methylhistamine dihydrochloride]: 98.1, 110, 86.4 (inactive) and 95.3 (inactive).
Turning to `Cl.c1ccc2sc(C3(N4CCCCC4)CCCCC3)cc2c1` [BTCP hydrochloride], the cell number with HCC1569 [1] is 100; with TDF [2], 106. Moreover, the figures for the H1.0 immunofluorescence intensity in the assay on TDF [3] and in the assay on HCC1569 [4] were 88.2 (inactive) and 96.6 (inactive), respectively.
On to `O=C(Oc1ccc([N+](=O)[O-])cc1)N1CCN(Cc2cccc(Oc3ccccc3)c2)CC1` [4-nitrophenyl 4-(3-phenoxybenzyl)-1-piperazinecarboxylate], for which the values for the cell number in the assay on HCC1569 [1] and in the assay on TDF [2] were 97.4 and 104, respectively. In addition, the H1.0 immunofluorescence intensity with TDF [3] was 101 (inactive); with HCC1569 [4], 105 (inactive).
The matching figures for `CN(C)C(=O)Oc1cccc([N+](C)(C)C)c1.COS(=O)(=O)[O-]`: 109, 103, 97.7 (inactive) and 98.3 (inactive).
